The text below walks through data of PubChem BioAssay (NCATS).

Inconclusive results are not listed. Where a call stands in place of a potency, no number is given. Active and inactive are the calls of the source. Calls come from the whole dose curve; as a rule, active = well fitted inhibition curve with a large enough effect; inconclusive = small, poorly fitted or top-dose-only effect; inactive = no such curve, though single readings can be large or run the other way.

This experiment relates to Zika virus NS2B-NS3 protease (linked construct). Description: Primary screen NINDS Rhodamine qHTS for Zika virus inhibitors (AID 1347160). Note: nearly all actives have a fitted effect of over 55% in size. To be noted: purified NS2B-NS3 protease, Rhodamine110 substrate fluorescence; series mostly up to 57.1 µM. The essentials: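 Percent inhibition, normalized to uninhibited and enzyme-free controls, is fitted to a 4-parameter Hill equation. Fluorescence change comes from a 15-min cleavage of 1.5 microM bis-peptide Rhodamine110 substrate by 25 nM linked NS2B-NS3 at room temperature.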
`O=C(Nc1cnc(Cl)nc1)c1ccc(F)c(F)c1`: the Potency entry was “inactive”.

Turning to `COc1cc2c(cc1OCCCN1CCCC1)N=C(N)C21CCC1`, the Potency entry is “inactive”.

Regarding `CCCC(=O)C1(c2ccccc2)CCN(C(=O)[C@@H](Cc2ccc(OC)cc2)NC(=O)[C@@H](N)Cc2cncn2C)CC1`, the Potency result is “inactive”.

Regarding `C=C(C)C(=O)O[C@H]1[C@H]2C(=C)C(=O)O[C@@H]2/C=C(\CO)CC/C=C(/C=O)[C@@H]1O`, the Potency result is “inactive”.

On to `CC(C)=CCC/C(C)=C/COCC1OC(n2ccc(=O)[nH]c2=O)C(O)C1O` (configuration not stated), for which the Potency entry is “inactive”.

As for `CC(C)(C)NC(=O)[C@H]1CC[C@H]2[C@@H]3CC[C@H]4NC(=O)CC[C@]4(C)[C@H]3CC[C@]12C`, the Potency entry was “inactive”.

With `Cc1c(C(=O)Nc2ccc(N3CCC(N4CCOCC4)CC3)c(C#N)c2)cnn1-c1ccc(Cl)cc1`, the Potency result was “inactive”.
